Data reported in PubChem BioAssay.
A number with no mark means an inactive call. The source made the active and inactive calls. Unless noted, no stated cut-off is given here; in the data, active means inhibition above about 28%; inactive means the rest.

Assays:
[1] = target: Nuclear receptor coactivator 3 (Homo sapiens) (UniProt Q9Y6Q9); assay: NCOA3 GAL4-fusion reporter inhibition – cell-based, luminescence, quadruplicate, confirmation (AID 588792;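 active means mean inhibition over 43.08%, the solvent-only control mean plus 3 SD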;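 further: 0% = DMSO treated cells and 100% = gossypol at 36 µM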); conditions: HEK293 GAL4-SRC3 luciferase reporter, at 3.6 µM, hits give high values
Chain of Nuclear receptor coactivator 3 (Homo sapiens) (Q9Y6Q9 whole entry, looked up, the tested form may be a part): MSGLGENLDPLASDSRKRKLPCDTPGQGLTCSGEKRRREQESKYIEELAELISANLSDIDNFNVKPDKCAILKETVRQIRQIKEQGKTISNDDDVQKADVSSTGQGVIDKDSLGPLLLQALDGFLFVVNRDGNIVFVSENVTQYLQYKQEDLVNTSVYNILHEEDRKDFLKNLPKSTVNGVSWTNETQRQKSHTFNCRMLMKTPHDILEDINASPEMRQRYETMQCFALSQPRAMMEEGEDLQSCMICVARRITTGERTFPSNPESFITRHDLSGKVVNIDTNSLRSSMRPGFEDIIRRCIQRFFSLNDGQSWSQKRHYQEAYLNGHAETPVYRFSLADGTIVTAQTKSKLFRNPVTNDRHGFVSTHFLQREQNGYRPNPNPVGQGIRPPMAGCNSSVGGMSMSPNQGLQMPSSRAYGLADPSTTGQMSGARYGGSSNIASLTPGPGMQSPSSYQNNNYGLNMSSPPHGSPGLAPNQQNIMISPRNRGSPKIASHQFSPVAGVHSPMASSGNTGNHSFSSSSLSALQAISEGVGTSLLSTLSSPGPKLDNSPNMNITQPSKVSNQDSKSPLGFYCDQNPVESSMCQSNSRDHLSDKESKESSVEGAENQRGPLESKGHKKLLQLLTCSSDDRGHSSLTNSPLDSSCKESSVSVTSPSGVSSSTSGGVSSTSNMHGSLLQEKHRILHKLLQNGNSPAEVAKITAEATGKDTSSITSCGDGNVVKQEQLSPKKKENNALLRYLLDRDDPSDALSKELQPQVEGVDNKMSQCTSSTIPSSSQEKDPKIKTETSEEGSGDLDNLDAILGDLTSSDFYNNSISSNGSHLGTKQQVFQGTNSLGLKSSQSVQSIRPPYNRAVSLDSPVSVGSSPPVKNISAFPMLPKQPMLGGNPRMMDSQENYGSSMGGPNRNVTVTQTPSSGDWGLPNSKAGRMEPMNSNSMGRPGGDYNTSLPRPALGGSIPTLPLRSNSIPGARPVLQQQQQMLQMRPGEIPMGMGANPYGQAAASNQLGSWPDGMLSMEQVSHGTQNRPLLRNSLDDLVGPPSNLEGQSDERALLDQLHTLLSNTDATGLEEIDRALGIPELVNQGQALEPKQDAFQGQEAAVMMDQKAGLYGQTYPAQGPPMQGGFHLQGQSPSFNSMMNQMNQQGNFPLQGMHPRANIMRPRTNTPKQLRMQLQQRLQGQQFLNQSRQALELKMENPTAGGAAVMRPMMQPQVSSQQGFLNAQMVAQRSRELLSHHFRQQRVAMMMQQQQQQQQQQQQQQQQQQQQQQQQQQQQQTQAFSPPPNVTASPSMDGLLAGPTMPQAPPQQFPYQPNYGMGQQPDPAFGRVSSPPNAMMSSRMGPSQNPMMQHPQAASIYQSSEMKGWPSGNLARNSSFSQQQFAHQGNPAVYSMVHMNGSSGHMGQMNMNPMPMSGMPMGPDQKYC

[2] = tested on: transactivating tegument protein VP16 (Human herpesvirus 1), Gal4-VP16 luciferase reporter; assay: repression of VP16-driven luciferase reporter – cell-based, luminescence, high throughput, counter-screen for SRC3 inhibitor project (AID 588794; in the data active means inhibition above about 30%); conditions: mammalian cells, at 3.6 µM, hits give high values
[3] = target: Nuclear receptor coactivator 1 (Homo sapiens) (UniProt Q15788); assay: NCOA1 GAL4-fusion reporter inhibition – cell-based, luminescence, quadruplicate, confirmation (AID 588820;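 active means mean inhibition above 46.68%, the untreated control wells mean plus 3 SD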;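 further: 0% = DMSO wells and 100% = gossypol 36 µM treated wells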); conditions: HEK293 GAL4-SRC1 luciferase reporter, at 3.6 µM, hits give high values
Chain of Nuclear receptor coactivator 1 (Homo sapiens) (Q15788 whole entry, looked up, the tested form may be a part): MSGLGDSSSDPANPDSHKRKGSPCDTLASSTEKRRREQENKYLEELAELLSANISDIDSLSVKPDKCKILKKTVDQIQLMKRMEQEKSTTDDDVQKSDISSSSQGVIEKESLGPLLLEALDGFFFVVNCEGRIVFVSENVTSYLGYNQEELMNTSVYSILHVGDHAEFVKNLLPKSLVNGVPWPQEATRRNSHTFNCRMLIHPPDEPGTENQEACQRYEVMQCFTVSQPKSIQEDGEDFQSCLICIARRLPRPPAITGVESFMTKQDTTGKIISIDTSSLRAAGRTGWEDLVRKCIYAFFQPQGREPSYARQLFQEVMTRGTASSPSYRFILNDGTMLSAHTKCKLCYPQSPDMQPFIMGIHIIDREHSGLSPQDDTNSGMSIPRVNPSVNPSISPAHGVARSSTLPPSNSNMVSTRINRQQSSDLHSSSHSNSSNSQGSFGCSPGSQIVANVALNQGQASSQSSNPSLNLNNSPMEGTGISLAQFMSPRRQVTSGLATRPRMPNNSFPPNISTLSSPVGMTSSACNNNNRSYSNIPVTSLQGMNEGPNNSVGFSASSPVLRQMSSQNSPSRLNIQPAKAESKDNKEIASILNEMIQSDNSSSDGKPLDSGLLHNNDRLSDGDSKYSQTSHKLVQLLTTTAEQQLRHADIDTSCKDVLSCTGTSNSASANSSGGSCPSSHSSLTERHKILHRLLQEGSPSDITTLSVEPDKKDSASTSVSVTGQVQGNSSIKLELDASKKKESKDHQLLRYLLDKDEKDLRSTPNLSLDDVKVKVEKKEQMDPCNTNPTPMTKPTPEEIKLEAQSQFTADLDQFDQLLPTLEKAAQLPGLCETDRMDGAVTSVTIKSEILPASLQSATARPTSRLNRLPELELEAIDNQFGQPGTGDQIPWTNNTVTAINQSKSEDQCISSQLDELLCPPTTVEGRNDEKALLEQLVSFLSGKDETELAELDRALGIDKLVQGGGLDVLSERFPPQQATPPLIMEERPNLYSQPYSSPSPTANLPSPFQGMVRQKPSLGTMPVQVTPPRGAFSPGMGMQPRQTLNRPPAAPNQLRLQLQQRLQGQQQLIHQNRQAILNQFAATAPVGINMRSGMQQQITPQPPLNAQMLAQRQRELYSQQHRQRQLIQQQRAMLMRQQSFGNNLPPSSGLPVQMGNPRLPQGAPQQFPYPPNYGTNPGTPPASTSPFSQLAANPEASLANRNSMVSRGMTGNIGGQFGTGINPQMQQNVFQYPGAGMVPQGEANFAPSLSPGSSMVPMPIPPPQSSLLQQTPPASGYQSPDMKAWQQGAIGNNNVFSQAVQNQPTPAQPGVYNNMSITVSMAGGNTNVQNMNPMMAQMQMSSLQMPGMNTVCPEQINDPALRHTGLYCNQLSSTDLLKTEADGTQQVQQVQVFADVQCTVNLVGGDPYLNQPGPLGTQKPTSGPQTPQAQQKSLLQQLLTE

[4] = repression of VP16-driven luciferase reporter – cell-based, luminescence, high throughput, counter-screen for SRC1 inhibitor project (AID 588824; in the data active means inhibition above about 25%); conditions: cell-based VP16 transactivation luciferase luminescence; at 3.6 µM; hits give high values
[5] = StAR promoter reporter inhibitors, counter-screen for LRH-1 inverse agonist project, cell-based, luminescence, high throughput (AID 651611); conditions: StAR promoter luciferase reporter counterscreen, at 3.6 µM, hits give high values
[6] = target: Nuclear receptor subfamily 5 group A member 2 (Homo sapiens) (UniProt O00482); assay: NR5A2 activity suppression in reporter cells – cell-based, luminescence, confirmation (AID 651613; in the data active means inhibition above about 42%;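 further: HEK293T cells co-transfected with LRH-1 and StAR promoter luciferase reporter; 0% = vehicle wells and 100% = parental cells lacking receptor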); conditions: cell-based LRH-1 luciferase reporter, inverse agonism; at 3.6 µM; hits give high values
Chain of Nuclear receptor subfamily 5 group A member 2 (Homo sapiens) (O00482 whole entry, looked up): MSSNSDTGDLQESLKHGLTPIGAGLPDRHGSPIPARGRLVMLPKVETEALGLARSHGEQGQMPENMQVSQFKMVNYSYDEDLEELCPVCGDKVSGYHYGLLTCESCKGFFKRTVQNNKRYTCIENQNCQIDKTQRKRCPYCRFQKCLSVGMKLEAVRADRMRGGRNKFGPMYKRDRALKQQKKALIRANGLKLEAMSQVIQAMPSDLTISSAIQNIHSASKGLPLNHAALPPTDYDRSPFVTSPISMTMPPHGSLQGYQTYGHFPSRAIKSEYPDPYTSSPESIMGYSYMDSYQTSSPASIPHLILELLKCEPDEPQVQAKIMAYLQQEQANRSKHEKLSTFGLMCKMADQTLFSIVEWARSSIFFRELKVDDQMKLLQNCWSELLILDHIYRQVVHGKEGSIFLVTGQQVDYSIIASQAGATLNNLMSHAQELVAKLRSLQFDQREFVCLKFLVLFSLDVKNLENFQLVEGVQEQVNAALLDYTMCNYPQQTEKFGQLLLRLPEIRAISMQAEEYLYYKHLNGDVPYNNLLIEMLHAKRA

[7] = target: Steroidogenic factor 1 (Homo sapiens) (UniProt Q13285); assay: inverse agonism at SF1 nuclear receptor – cell-based, luminescence, high throughput, counter-screen for LRH-1 inverse agonist project (AID 651614; in the data active means inhibition above about 44%;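 further: cells cotransfected with StAR promoter reporter and SF1 expression vector; 0% = vehicle on cells with receptor and 100% = vehicle on cells lacking receptor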); conditions: cell-based SF1 luciferase reporter, at 3.6 µM, hits give high values
Chain of Steroidogenic factor 1 (Homo sapiens) (Q13285 whole entry, looked up, the tested form may be a part): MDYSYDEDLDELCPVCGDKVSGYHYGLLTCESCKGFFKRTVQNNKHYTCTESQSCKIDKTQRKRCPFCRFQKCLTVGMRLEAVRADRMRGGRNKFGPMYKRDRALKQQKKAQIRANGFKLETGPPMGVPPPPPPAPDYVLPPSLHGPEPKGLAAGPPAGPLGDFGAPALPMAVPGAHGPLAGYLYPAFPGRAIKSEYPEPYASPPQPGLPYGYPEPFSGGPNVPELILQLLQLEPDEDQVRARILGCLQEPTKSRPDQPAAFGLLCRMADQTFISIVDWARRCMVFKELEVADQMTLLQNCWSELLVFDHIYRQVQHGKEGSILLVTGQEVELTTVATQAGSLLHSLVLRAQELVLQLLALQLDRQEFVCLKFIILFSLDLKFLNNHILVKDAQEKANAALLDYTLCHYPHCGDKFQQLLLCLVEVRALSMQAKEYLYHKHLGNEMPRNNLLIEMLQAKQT

[8] = compounds suppressing VP16-driven luciferase signal – cell-based, luminescence, high throughput, counter-screen for LRH-1 inverse agonist project (AID 651615; in the data active means inhibition above about 33%); conditions: Gal4-VP16 luciferase reporter cells, at 3.6 µM, hits give high values

Compound	inhibition [1]	inhibition [2]	inhibition [3]	inhibition [4]	inhibition [5]	inhibition [6]	inhibition [7]	inhibition [8]
CC(=NNC(=S)Nc1ccccc1)c1ccccn1	41%	70.5% (active)	-15.4%	67.8% (active)	78.3% (active)	101% (active)	90% (active)	85.6% (active)
COc1cccc(Cn2c(NCc3cccnc3)nc3c2c(=O)n(C)c(=O)n3C)c1	50.8% (active)	41.3% (active)	58.1% (active)	38% (active)	59.4% (active)	55.5% (active)	50.3% (active)	62.8% (active)
CN(Cc1cnc2nc(N)nc(N)c2n1)c1ccc(C(=O)NC(CCC(=O)O)C(=O)O)cc1 (stereo not drawn)	66.2% (active)	22%	52.3% (active)	10.5%	76.1% (active)	50.5% (active)	46.2% (active)	19.9%
CCN1CCS/C1=C\C=C\C1=[N+](CC)CCS1	22.6%	44.8% (active)	4.06%	50.1% (active)	32.9% (active)	77% (active)	79% (active)	69.2% (active)
CN(Cc1ccccc1)C1=CC(=[N+]2CCCCC2)CC(C)(C)C1	43.1% (active)	73.6% (active)	44.8%	75.8% (active)	68% (active)	108% (active)	90.6% (active)	91.1% (active)
CC(C)CCCCCCCCCCCCC(=O)NCC(=O)NC1C(O)C(O)C(Nc2ncnc3nc[nH]c23)OC1C(O)CO (stereo not drawn)	96.9% (active)	95.9% (active)	94.2% (active)	95.4% (active)	96.7% (active)	110% (active)	98.1% (active)	98.2% (active)
